# Reference: article PMC7862700, “An all-to-all approach to the identification of sequence-specific readers for epigenetic DNA modifications on cytosine”
# Tests used:
# Assay in all cases: DAPPL (digital affinity profiling via proximity ligation, sequencing); 10 mM Tris-HCl pH 7.5, 50 mM NaCl, 1 mM DTT, 4% glycerol, room temperature, 30 min; GST-TFs on glutathione beads, 16-mer random dsDNA library, 0.1% formaldehyde crosslink after washing; high values mean tight binding
# Details in all cases: protein: recombinant; tags: N-terminal GST; dsDNA, one strand shown
# FLI1 = target: T1, FLI1 (Homo sapiens, UniProt Q01543 1-452)
# T1 sequence: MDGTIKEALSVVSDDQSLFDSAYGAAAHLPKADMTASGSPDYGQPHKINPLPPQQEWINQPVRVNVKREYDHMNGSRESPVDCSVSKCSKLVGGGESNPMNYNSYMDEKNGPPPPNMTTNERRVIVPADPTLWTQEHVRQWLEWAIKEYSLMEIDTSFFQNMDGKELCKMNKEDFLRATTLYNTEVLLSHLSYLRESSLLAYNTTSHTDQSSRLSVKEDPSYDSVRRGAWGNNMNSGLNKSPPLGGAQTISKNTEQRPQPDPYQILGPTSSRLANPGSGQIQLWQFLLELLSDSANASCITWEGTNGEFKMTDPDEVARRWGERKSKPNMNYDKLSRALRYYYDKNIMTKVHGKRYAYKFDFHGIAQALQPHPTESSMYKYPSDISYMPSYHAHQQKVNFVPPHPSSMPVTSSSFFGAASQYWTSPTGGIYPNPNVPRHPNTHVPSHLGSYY
# In short: (§1)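 Binding signal is defined as a hexamer's read frequency for one factor over its frequency for the tag-only sample. To obtain reads, GST-fused human transcription factors were expressed in yeast, captured on glutathione beads, barcoded with DNA and pooled with that sample. Pools met 200 nmole of a 16-mer random double-stranded DNA library in Tris/NaCl/DTT/glycerol buffer for 30 min at room temperature before washing, 0.1% formaldehyde crosslinking, proximity ligation (BsaI/T4 ligase, 1 h, 37 °C), PCR and Illumina NextSeq500 sequencing.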
# ELK1 = target: T2, ELK1 (Homo sapiens, UniProt P19419 1-428)
# T2 sequence: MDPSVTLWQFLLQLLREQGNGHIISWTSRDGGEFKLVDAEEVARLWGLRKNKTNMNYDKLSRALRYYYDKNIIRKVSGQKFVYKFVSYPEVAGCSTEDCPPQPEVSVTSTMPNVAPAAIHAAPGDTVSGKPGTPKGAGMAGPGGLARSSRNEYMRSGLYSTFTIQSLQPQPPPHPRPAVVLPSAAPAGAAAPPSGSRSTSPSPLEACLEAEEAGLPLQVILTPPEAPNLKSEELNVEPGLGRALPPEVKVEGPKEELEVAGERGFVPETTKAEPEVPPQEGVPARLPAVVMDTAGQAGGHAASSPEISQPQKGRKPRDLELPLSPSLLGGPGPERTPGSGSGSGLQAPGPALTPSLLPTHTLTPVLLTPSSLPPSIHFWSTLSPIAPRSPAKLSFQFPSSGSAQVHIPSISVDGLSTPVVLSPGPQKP
# In short: as §1
# GABPA = target: T3, GABPA (Homo sapiens, UniProt Q06546 1-454)
# T3 sequence: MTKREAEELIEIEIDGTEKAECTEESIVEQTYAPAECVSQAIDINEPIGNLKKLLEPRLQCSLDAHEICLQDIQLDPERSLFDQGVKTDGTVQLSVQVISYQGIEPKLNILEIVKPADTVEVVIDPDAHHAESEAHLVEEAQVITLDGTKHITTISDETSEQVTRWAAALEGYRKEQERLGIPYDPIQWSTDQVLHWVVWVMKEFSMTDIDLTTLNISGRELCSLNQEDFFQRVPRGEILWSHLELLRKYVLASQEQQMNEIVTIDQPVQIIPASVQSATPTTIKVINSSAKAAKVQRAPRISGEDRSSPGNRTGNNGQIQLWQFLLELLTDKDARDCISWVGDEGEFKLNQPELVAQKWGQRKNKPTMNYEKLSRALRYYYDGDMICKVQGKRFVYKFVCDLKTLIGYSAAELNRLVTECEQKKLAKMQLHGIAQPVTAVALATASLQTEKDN
# In short: as §1
# ERG = target: T4, ERG (Homo sapiens, UniProt P11308 1-479)
# T4 sequence: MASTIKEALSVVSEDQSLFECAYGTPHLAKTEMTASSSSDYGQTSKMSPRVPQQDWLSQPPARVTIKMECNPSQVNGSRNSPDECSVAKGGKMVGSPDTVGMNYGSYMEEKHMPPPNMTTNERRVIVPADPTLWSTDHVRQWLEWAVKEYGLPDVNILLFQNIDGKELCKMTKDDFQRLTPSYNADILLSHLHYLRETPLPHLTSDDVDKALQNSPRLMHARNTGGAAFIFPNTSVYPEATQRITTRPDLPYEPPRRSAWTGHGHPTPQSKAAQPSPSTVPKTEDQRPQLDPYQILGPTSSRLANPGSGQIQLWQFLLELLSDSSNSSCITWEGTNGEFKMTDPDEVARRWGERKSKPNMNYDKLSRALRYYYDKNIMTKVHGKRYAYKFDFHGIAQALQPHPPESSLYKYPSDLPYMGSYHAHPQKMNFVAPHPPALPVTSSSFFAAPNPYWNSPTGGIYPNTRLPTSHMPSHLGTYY
# In short: as §1
# ELF1 = ELF1 (Homo sapiens, UniProt P32519 1-619)
# Chain of ELF1 (P32519 whole entry): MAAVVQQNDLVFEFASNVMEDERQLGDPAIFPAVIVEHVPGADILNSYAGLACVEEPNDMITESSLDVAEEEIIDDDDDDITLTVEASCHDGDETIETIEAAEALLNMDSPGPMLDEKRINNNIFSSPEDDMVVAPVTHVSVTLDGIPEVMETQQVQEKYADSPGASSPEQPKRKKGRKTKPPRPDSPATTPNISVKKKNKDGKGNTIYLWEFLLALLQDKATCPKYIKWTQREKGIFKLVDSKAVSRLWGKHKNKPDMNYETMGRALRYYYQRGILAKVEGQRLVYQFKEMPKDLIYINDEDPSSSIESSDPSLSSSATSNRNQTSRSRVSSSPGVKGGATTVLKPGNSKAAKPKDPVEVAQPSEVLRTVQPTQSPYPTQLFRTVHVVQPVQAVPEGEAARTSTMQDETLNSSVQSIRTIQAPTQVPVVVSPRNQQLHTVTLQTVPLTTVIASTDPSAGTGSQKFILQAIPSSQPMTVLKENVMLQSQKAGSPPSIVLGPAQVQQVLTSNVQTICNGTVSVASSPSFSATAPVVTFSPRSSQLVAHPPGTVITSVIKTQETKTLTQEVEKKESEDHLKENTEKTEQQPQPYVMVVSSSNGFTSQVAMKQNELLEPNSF
# In short: as §1
# EHF = target: T5, EHF (Homo sapiens, UniProt Q9NZC4 1-300)
# T5 sequence: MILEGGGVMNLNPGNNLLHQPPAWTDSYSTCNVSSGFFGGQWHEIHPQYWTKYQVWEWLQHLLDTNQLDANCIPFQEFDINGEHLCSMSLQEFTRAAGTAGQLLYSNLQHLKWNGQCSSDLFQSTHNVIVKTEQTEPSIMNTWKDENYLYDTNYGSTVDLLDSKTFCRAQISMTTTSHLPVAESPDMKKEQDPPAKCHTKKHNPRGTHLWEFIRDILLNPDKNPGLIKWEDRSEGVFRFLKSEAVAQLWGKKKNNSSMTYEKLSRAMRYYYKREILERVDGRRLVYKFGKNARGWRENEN
# In short: as §1
# SPI1 = SPI1 (Homo sapiens, UniProt P17947 1-270)
# In short: as §1
# SPIB = SPIB (Homo sapiens, UniProt Q01892 1-262)
# Chain of SPIB (Q01892 whole entry): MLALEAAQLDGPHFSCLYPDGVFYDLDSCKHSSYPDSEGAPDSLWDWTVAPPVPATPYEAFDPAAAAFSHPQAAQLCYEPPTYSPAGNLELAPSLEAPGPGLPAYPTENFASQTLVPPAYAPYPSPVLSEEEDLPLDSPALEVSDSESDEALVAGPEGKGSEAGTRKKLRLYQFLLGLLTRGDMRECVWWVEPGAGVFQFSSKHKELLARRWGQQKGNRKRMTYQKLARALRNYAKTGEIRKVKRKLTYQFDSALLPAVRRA
# In short: as §1
# ELK3 = target: T6, ELK3 (Homo sapiens, UniProt P41970 1-407)
# T6 sequence: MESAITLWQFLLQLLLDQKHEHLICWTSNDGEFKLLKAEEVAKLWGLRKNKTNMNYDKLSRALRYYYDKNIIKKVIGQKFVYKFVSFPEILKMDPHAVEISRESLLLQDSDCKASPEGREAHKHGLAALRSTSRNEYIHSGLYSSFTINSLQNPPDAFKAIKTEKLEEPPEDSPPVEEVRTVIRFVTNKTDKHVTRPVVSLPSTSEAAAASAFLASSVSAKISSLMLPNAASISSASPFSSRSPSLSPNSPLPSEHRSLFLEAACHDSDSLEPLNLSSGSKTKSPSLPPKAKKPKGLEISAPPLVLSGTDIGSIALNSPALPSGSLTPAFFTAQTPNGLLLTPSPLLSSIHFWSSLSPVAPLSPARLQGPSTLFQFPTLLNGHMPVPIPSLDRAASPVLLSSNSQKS
# In short: as §1
sequence,measurement,setting,value
TTATAA,binding signal,FLI1,"1.21 fold enrichment (6-mer frequency, TF over GST control)"
same,binding signal,ELK1,"1.16 fold enrichment (6-mer frequency, TF over GST control)"
same,binding signal,GABPA,"1.15 fold enrichment (6-mer frequency, TF over GST control)"
same,binding signal,ERG,"1.14 fold enrichment (6-mer frequency, TF over GST control)"
same,binding signal,ELF1,"1.14 fold enrichment (6-mer frequency, TF over GST control)"
same,binding signal,EHF,"1.16 fold enrichment (6-mer frequency, TF over GST control)"
same,binding signal,SPI1,"1.16 fold enrichment (6-mer frequency, TF over GST control)"
same,binding signal,SPIB,"1.2 fold enrichment (6-mer frequency, TF over GST control)"
same,binding signal,ELK3,"1.33 fold enrichment (6-mer frequency, TF over GST control)"
CATGGG,binding signal,FLI1,"1.04 fold enrichment (6-mer frequency, TF over GST control)"
same,binding signal,ELK1,"1.07 fold enrichment (6-mer frequency, TF over GST control)"
same,binding signal,GABPA,"1.04 fold enrichment (6-mer frequency, TF over GST control)"
same,binding signal,ERG,"1.07 fold enrichment (6-mer frequency, TF over GST control)"
same,binding signal,ELF1,"1.05 fold enrichment (6-mer frequency, TF over GST control)"
same,binding signal,EHF,"1.03 fold enrichment (6-mer frequency, TF over GST control)"
same,binding signal,SPI1,"1.03 fold enrichment (6-mer frequency, TF over GST control)"
same,binding signal,ELK3,"1.09 fold enrichment (6-mer frequency, TF over GST control)"
CATGAA,binding signal,FLI1,"1.08 fold enrichment (6-mer frequency, TF over GST control)"
same,binding signal,ELK1,"1.16 fold enrichment (6-mer frequency, TF over GST control)"
same,binding signal,GABPA,"1.03 fold enrichment (6-mer frequency, TF over GST control)"
same,binding signal,ERG,"1.07 fold enrichment (6-mer frequency, TF over GST control)"
same,binding signal,ELF1,"1.06 fold enrichment (6-mer frequency, TF over GST control)"
same,binding signal,EHF,"1.15 fold enrichment (6-mer frequency, TF over GST control)"
same,binding signal,SPI1,"1.04 fold enrichment (6-mer frequency, TF over GST control)"
same,binding signal,ELK3,"1.11 fold enrichment (6-mer frequency, TF over GST control)"
TTGCGC,binding signal,FLI1,"1.23 fold enrichment (6-mer frequency, TF over GST control)"
same,binding signal,ELK1,"1.17 fold enrichment (6-mer frequency, TF over GST control)"
same,binding signal,GABPA,"1.1 fold enrichment (6-mer frequency, TF over GST control)"
same,binding signal,ERG,"1.02 fold enrichment (6-mer frequency, TF over GST control)"
same,binding signal,ELF1,"1.1 fold enrichment (6-mer frequency, TF over GST control)"
same,binding signal,EHF,"1.12 fold enrichment (6-mer frequency, TF over GST control)"
same,binding signal,SPI1,"1.06 fold enrichment (6-mer frequency, TF over GST control)"
same,binding signal,ELK3,"1.04 fold enrichment (6-mer frequency, TF over GST control)"
AGCCTC,binding signal,FLI1,"1.39 fold enrichment (6-mer frequency, TF over GST control)"
same,binding signal,ELK1,"1.3 fold enrichment (6-mer frequency, TF over GST control)"
same,binding signal,GABPA,"1.31 fold enrichment (6-mer frequency, TF over GST control)"
same,binding signal,ERG,"1.21 fold enrichment (6-mer frequency, TF over GST control)"
same,binding signal,ELF1,"1.25 fold enrichment (6-mer frequency, TF over GST control)"
same,binding signal,EHF,"1.13 fold enrichment (6-mer frequency, TF over GST control)"
same,binding signal,SPI1,"1.26 fold enrichment (6-mer frequency, TF over GST control)"
same,binding signal,SPIB,"1.07 fold enrichment (6-mer frequency, TF over GST control)"
same,binding signal,ELK3,"1.21 fold enrichment (6-mer frequency, TF over GST control)"
CACCTC,binding signal,FLI1,"1.12 fold enrichment (6-mer frequency, TF over GST control)"
same,binding signal,ELK1,"1.15 fold enrichment (6-mer frequency, TF over GST control)"
same,binding signal,GABPA,"1.2 fold enrichment (6-mer frequency, TF over GST control)"
same,binding signal,ERG,"1.17 fold enrichment (6-mer frequency, TF over GST control)"
same,binding signal,ELF1,"1.2 fold enrichment (6-mer frequency, TF over GST control)"
same,binding signal,EHF,"1.27 fold enrichment (6-mer frequency, TF over GST control)"
same,binding signal,SPIB,"1.1 fold enrichment (6-mer frequency, TF over GST control)"
same,binding signal,ELK3,"1.09 fold enrichment (6-mer frequency, TF over GST control)"
CGCTAG,binding signal,FLI1,"1.07 fold enrichment (6-mer frequency, TF over GST control)"
same,binding signal,ELK1,"1.06 fold enrichment (6-mer frequency, TF over GST control)"
same,binding signal,GABPA,"1.09 fold enrichment (6-mer frequency, TF over GST control)"
same,binding signal,ERG,"1.03 fold enrichment (6-mer frequency, TF over GST control)"
same,binding signal,ELF1,"1.04 fold enrichment (6-mer frequency, TF over GST control)"
same,binding signal,EHF,"1.12 fold enrichment (6-mer frequency, TF over GST control)"
same,binding signal,SPI1,"1.09 fold enrichment (6-mer frequency, TF over GST control)"
same,binding signal,ELK3,"1.3 fold enrichment (6-mer frequency, TF over GST control)"
